A number with no mark means an inactive call. Inconclusive results are not listed. A call without a number means that no potency is given here. Activity calls are given as the source filed them. Calls follow the shape of the dose curve; as a rule, active = well fitted curve in the direction sought with a large enough effect; inconclusive = small, poorly fitted or top-dose-only effect, or another doubt; inactive = no such curve, though single readings can be large; an effect the other way counts as inactive or inconclusive.
What was measured:
[1] = tested on: Nanoluciferase (engineered Oplophorus gracilirostris luciferase); test: Primary Nanoluciferase (NLuc) qHTS assay for identification of artifact compounds. (AID 1845222); also: potency is read from the fitted curve at half-maximal effect;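 as to activity, negative = inhibition: NLuc secreted into diluted conditioned medium of S16 cells; series mostly up to about 54 µM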
How it was run: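 Using secreted nanoluciferase in S16 culture medium (0.22 um filtered, 1:55 dilution), compounds were preincubated 15 min at RT. Signal was generated with Nano-Glo reagent (1:100) over 5 min.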

[2] = Primary redox qHTS assay for identification of artifact compounds. (AID 1845223)
How it was run: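 Amplex Red (25 uM) and HRP (250 mU/mL) in HBSS, with compounds for 15 min, then 250 uM DTT for 30 min, room temperature, dark. Fluorescence 525/598 nm read; normalized to DMSO and 10 uM DA3003; Hill fit.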

Structure (SMILES) | Potency [1] | Potency [2] | activity, negative = inhibition [1] | redox activity (% of DA3003) [2]
O=C(O)C1(c2ccc(-c3ccc(Cl)c(Cl)c3)c(F)c2)CC1 | 16.9 µM (active) | inactive |  | 
COC(=O)c1[nH]c(=O)c2ccccc2c1-c1ccc[nH]1 | inactive | inactive |  | 
COc1c(-c2ccc(O)cc2)cc(OC)c2c1oc1cc(O)c(OC3OC(CO)C(O)C3O)cc12 (stereo not given) | inactive | inactive |  | 
C=C[C@H]1[C@H](O[C@@H]2O[C@H](CO)[C@@H](O)[C@H](O)[C@H]2O)OC=C2C(=O)N3Cc4c([nH]c5ccccc5c4=O)[C@@H]3C[C@H]21 | inactive | inactive |  | 
CC12CC(c3ccoc3)OC(=O)C1CCC1(C)C2CCC(O)C1(C)O (stereo not given) | inactive | inactive |  | 
C=C(C(=O)O)[C@@H]1CC[C@@]2(C)CCC[C@@](C)(O)[C@@H]2C1 | inactive | inactive |  | 
CC/C=C/C=C/C1(C)OC(CC(CO)OC)=CC1=O (stereo not given) | inactive | inactive |  | 
COc1cc(C(CO)CO[C@@H]2O[C@H](CO)[C@@H](O)[C@H](O)[C@H]2O)ccc1O (stereo not given in full) | inactive | inactive |  | 
OC[C@H]1O[C@@H](OCCc2ccccc2)[C@H](O)[C@@H](O)[C@@H]1O | inactive | inactive |  | 
Cn1cc(CCn2cnc(-c3cnn(C)c3)c2-c2ccc(C#N)cc2)cn1 | inactive | inactive |  | 
COC(=O)C1=CO[C@@H](O[C@@H]2O[C@H](CO)[C@@H](O)[C@H](O)[C@H]2O)[C@@H]2C(CO)=CC[C@H]12 | inactive | inactive |  | 
CC1=C2C(=O)C=C(CO[C@@H]3O[C@H](CO)[C@@H](O)[C@H](O)[C@H]3O)[C@@H]2[C@H]2OC(=O)[C@H](C)[C@@H]2CC1 | inactive | inactive |  | 
COc1cc(/C=C/C(=O)O[C@H]2[C@@H]3C=CO[C@@H](O[C@@H]4O[C@H](CO)[C@@H](O)[C@H](O)[C@H]4O)[C@@H]3[C@@]3(CO)O[C@@H]23)ccc1O | inactive | inactive |  | 
Fc1cccc(CN(C2=NCCN2)c2c(Cl)cccc2Cl)c1 | inactive | inactive |  | 
COc1cc(CC2COC(c3ccc(OC4OC(CO)C(O)C(O)C4O)c(OC)c3)C2CO)ccc1O (stereo not given) | inactive | inactive |  | 
COC(=O)C1=COC(O[C@@H]2O[C@H](CO)[C@@H](O)[C@H](O)[C@H]2O)/C(=C\COC(=O)/C=C/c2ccccc2)C1CC(=O)OCCc1ccc(O)cc1 (stereo not given in full) | inactive | inactive |  | 
Cc1c(Cc2ccc3ccccc3n2)c2cc(F)ccc2n1CC(=O)O | inactive | inactive |  | 
C=C1C(=O)O[C@@H]2CC(C)=C([C@@H](C)CCCOC(C)=O)[C@@H](O)[C@H]12 | inactive | inactive |  | 
C=C1C2(C)CC3C4(C)C=CC(=O)OC(C)(C)C4CCC3(C)C1(C(=O)OC)C(=O)C(C)(O)C2=O (stereo not given) | inactive | inactive |  | 
COCC1OC(OC(C)(C)C2CCC3(C)C=C(C4CCC5C4(C)CC(O)C4OC(C(C)(C)O)CCC45C)CCC3O2)C(NC(C)=O)C(O)C1O (stereo not given) | inactive | inactive |  | 
O=C(OCc1ccccc1O[C@@H]1O[C@H](CO)[C@@H](O)[C@H](O)[C@H]1O)C1(O)C=CCCC1O (stereo not given in full) | inactive | inactive |  | 
O=C(/C=C/c1ccc(O)c(O)c1)O[C@@H]1[C@@H](O)[C@H](OC2CCCCC2O)O[C@H](CO)[C@H]1O (stereo not given in full) | inactive | inactive |  | 
C/C=C1/[C@H](O[C@@H]2O[C@H](CO)[C@@H](O)[C@H](O)[C@H]2O)OC=C2C(=O)O[C@@H]3C[C@@H](C(C)CO)[C@H](COC(=O)C[C@H]21)[C@H]3C (stereo not given in full) | inactive | inactive |  | 
CC(=O)OC1C(CO)OC(O[C@H]2[C@H](OC(=O)[C@]34CCC(C)(C)C[C@H]3C3=CCC5[C@@]6(C)CC[C@H](O[C@@H]7O[C@H](C(=O)O)[C@@H](O)[C@H](O[C@@H]8OC[C@@H](O)[C@H](O)[C@H]8O)[C@H]7O[C@@H]7O[C@H](CO)[C@H](O)[C@H](O)[C@H]7O)[C@@](C)(C=O)C6CC[C@@]5(C)[C@]3(C)C[C@H]4O)O[C@H](C)[C@H](OC3OC(C)C(OC4OCC(O)C(O)C4O)C(O)C3O)[C@@H]2O)C(O)C1O (stereo not given in full) |  |  | 1.69% [at 11.6 µM] | 3.62% [at 11.5 µM]
COC(=O)C(Cc1ccccc1)NC(=O)c1ccccc1 (stereo not given) | inactive | inactive |  | 
